Screening data as filed in PubChem BioAssay.
Shown are actives, neighbours in structure and some others; about 1.4% of the full set was active somewhere.
VHR inh abs = VHR1 phosphatase inhibitors, primary screen, biochemical, absorbance, uHTS. Dual specificity protein phosphatase 3 (Homo sapiens), P51452. recombinant VHR phosphatase, pNPP absorbance. inhibition, % at 13.3 µM. 290,000 compounds, 0.52% hits. AID 1654, 2009; in the data active means inhibition above about 50%
Target sequence (P51452 whole entry, looked up): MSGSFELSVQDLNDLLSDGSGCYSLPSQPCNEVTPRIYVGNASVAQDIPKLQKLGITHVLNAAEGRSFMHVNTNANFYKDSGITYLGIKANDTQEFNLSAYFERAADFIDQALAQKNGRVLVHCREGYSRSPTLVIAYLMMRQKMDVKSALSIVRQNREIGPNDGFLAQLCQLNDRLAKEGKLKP
ugtP null kill = growth inhibition of ugtP-null S. aureus, primary screen, RN4220 ugtP deletion, OD600 | 16 h | growth inhibition, % (test concentration not listed) | 330,000 compounds, 0.54% hits | AID 1259309, 2017; in the data active means growth inhibition above about 68%;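 further: plate controls were untreated wells for no effect and antibiotic for full effect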
Sa RN4220 lethal = growth inhibition of S. aureus RN4220, primary screen, OD600; 16 h; inhibition, % (concentration not given with the values); 330,000 compounds, 0.33% hits; in the data active means inhibition above about 85%;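 further: plate controls were untreated cells for no effect and reference antibiotic for full effect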
3CLpro inhibitor = SARS-CoV 3CLpro protease inhibitors, primary screen, biochemical, quenched FRET; Replicase polyprotein 1ab (Severe acute respiratory syndrome coronavirus), P0C6X7; recombinant SARS-CoV 3CLpro, quenched FRET peptide cleavage; inhibition, % at 6 µM; 290,000 compounds, 0.14% hits; AID 1706, 2009; in the data active means inhibition above about 12%
BJeLR viability = MLPCN primary cell-based screen for lethality selective to Ras in HRASV12 cells; BJeLR (HRASV12) viability, CellTiter-Glo ATP luminescence, 48 h; AID 1554, 2009; 300,000 compounds, 0.17% hits; inhibition, % (test concentration not listed); in the data active means inhibition above about 50%
PrPC TRFRET = inhibitors of human cell surface prion protein PrPC, primary screen, cell-based, TR-FRET; Major prion protein (Homo sapiens), P04156; TR-FRET read-out; inhibition, % at 13.8 µM; 370,000 compounds, 0.43% hits; AID 720596, 2013; in the data active means inhibition above about 24%; further: 0% = median of the test wells and 100% = reference compound wells
An asterisk follows results filed as active; x = no result given.

SMILES	VHR inh abs	ugtP null kill	Sa RN4220 lethal	3CLpro inhibitor	BJeLR viability	PrPC TRFRET
Cc1ccc(N2CC(C(=O)NC(C)CCc3ccccc3)CC2=O)cc1 (centres undefined)	53*	3	2	-3	4	-8
Cc1cc2c(c(CO)c1CCO)C(=O)C(C)C2O (centres undefined)	x	4	3	x	x	x
O=C1NC(=O)C(=Cc2ccco2)N1	x	5	5	x	x	x
O=C(/C=C/c1ccc2c(c1)OCO2)c1c(O)n(CCC2=CCCCC2)c(=O)[nH]c1=O	4	100*	100*	5	x	8
CC1(C)C(O)CC[C@@]2(C)C1CC[C@]1(C)C2C(=O)C=C2C3C[C@@](C)(C(=O)O)CC[C@]3(C)CC[C@]21C (some centres undefined)	x	87*	6	x	x	x
CCCCCc1c(C)nc(N2CCc3ccccc32)[nH]c1=O	53*	-12	-13	4	2	0
CC(C)(C)c1ccc(C(=O)Nc2ccc(C(=O)NCc3cccnc3)cc2)cc1	23	-3	2	1	82*	7
CCCCn1c(=O)c(C(=O)Nc2ncccc2C)c(O)c2ccccc21	6	100*	67	-2	4	-10
O=C(NCc1nc2ccccc2[nH]1)C1=CC(c2coc3ccccc3c2=O)CC(OCCCCO)O1 (centres undefined)	x	6	4	x	x	x
COc1ccc(C(=O)NCCN2C(=O)S/C(=C\c3cccnc3)C2=O)c(OC)c1OC	1	1	4	3	-5	-2
CC(C)=CCc1c(-c2ccc(O)cc2O)oc2c3c(cc(O)c2c1=O)OC(C)(C)C=C3	x	99*	97*	x	8	x
CC1=NN(c2ccc(C)cc2)C(=O)/C1=C/c1ccc(-c2cc([N+](=O)[O-])ccc2O)o1	13	85*	39	0	0	0
CCc1ccccc1NC(=O)c1ccc2nc(N3CCOCC3)sc2c1	10	9	4	-2	-3	1
Cn1c(-c2ccccc2)c(C(=O)CCl)c2ccccc21	10	9	27	4	18	-2
O=C1/C(=C/c2ccccc2)SC(=S)N1CCCC(=O)N1CCCCC1CCO (centres undefined)	51*	-4	3	2	13	4
O=C(C=Cc1ccccc1)c1ccccc1	x	3	22	x	x	x
Cc1cc(C)c(C)c(OCCNCc2ccccc2)c1	52*	-4	3	1	-1	3
C#CCNC(=O)C1=CC(c2ccc3c(c2)OCO3)CC(OCCCCO)O1 (centres undefined)	x	2	6	x	x	x
COC(=O)CC1=C(C(=O)OC)C2(C(=O)Nc3c(C)cccc32)C(C#N)=C(N)O1 (centres undefined)	-12	95*	97*	-1	-2	-15
CCCN(CCC)C1=NC(=Cc2ccco2)C(=O)N1c1ccccc1	x	34	2	x	x	x
CCOC(=O)O[C@]1(C(=O)OCCl)CCC2C3CCC4=CC(=O)C=C[C@]4(C)C3C(O)C[C@@]21C (some centres undefined)	x	1	6	x	x	x
CCN1C(=O)C2C(c3ccc(-c4ccc(F)cc4)cc3)N[C@@](C)(C(=O)OC)C2C1=O (some centres undefined)	x	5	7	x	x	x
CC(C)(C)c1ccc(C(=O)NNC(=O)c2cccc(Br)c2)cc1	-7	-1	4	3	-11	-3
Cc1cc(=O)[nH]c(N2CCCNCC2)n1	54*	10	3	-3	3	x
O=C(NC(=S)Nc1cccc(S(=O)(=O)NC2=NCCC2)c1)c1cc(-c2ccco2)nc2ccccc12	19	0	2	5	27	8
SMILES	VHR inh abs	ugtP null kill	Sa RN4220 lethal	3CLpro inhibitor	BJeLR viability	PrPC TRFRET
O=C(N/N=C/c1ccccc1Cl)c1[nH]c2ccc(Br)cc2c1-c1ccccc1	-1	x	x	-6	60*	-2
O=C(C1=CC(c2coc3ccccc3c2=O)CC(OCc2ccc(CO)cc2)O1)N1CCN(Cc2ccccc2)CC1 (centres undefined)	x	2	8	x	x	x
Cc1cc2ccccc2cc1C(=O)c1ccccc1	x	78	5	x	x	2
C(=N\N1CCOCC1)/c1ccsc1	57*	x	x	-3	6	2
O=C(O)c1ccc(CN2C(=O)c3cccc4c([N+](=O)[O-])ccc(c34)C2=O)cc1	-16	97*	46	3	73*	x
CCOC(=O)C1C2COc3ccc(Br)cc3C2N2C(=O)N(c3ccc(Cl)cc3)C(=O)[C@]12C (some centres undefined)	x	-5	-4	x	x	x
CCN1C(=O)C2C(c3ccc(-c4ccc(Cl)c(Cl)c4)cc3)N[C@@](C)(C(=O)OC)C2C1=O (some centres undefined)	x	2	-4	x	x	x
O=C(NC1CC1)C1=CC(c2ccc3c(c2)OCO3)CC(OCCCCO)O1 (centres undefined)	x	11	4	x	x	x
O=C1NN(c2ccc(Cl)c(Cl)c2)C(=O)/C1=C/c1ccc(-c2ccccc2C(=O)O)o1	20	-9	2	6	4	-1
Cc1c(C(=O)NC2CCOC2)oc2c(F)cccc12 (centres undefined)	53*	-1	4	-5	6	-2
CN(N=Cc1ccc(Cl)cc1)c1ncc(Cl)cc1C(F)(F)F	x	98*	-11	x	x	x
CC(=O)O[C@]1(C(C)=O)CCC2C3C=C(C)C4=CC(=O)CCC4C3CC[C@@]21C (some centres undefined)	x	6	5	x	x	x
O=C(c1cc(COc2ccc3ncccc3c2)on1)N1CCC[C@H]1CO	53*	3	4	-5	9	16
c1ccc(-c2nnc(SCC3CCCCO3)nc2-c2ccccc2)cc1 (centres undefined)	39	94*	3	4	18	-3
C=CCN1C(=O)/C(=C2/Sc3ccccc3N2CCCS(=O)(=O)O)SC1=S	50*	5	-5	1	-5	-27
Cc1[nH][nH]c(=O)c1C(c1c(C)[nH][nH]c1=O)c1cn(Cc2ccc(Cl)c(Cl)c2)c2ccccc12	-2	88*	36	7	18	-10
CCN1CCc2c(sc(NC(=O)c3cc4ccccc4cc3OC)c2C(N)=O)C1	0	-14	-10	-13	60*	-5
CC1(C)OC2C(COS(=O)(=O)O)OC(n3ccc(=O)[nH]c3=O)C2O1 (centres undefined)	x	-1	7	x	x	x
Cc1cc(C=C2SC(=S)NC2=O)c(C)[nH]1	x	0	13	x	x	x
COc1cc(/C=N/Nc2ncc(C(F)(F)F)cc2Cl)cc(OC)c1O	8	x	x	-2	-8	-8
O=S(=O)(N=C(Sc1ccc(Cl)cc1)c1ccccc1)c1ccccc1	x	92*	26	x	x	x
